This is a sample that favours compounds with a hit; in the whole collection about 2.6% have one here.
AI-2 QS mod – Vibrio harveyi AI-2 quorum sensing modulators, primary screen, JMH597 strain, luminescence/OD600 ratio. Vibrio harveyi JMH597 AI-2 luminescence/OD600 ratio, 9 h; stronger effect = lower value; strain lacks LuxN and CqsS sensors; 0 = neutral-control median. activity change, % at 7.5 µM. 300,000 compounds, 0.4% hits. AID 2094, 2009; in the data active = activity change below about -75%, passing the limit was not always enough;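 also: luminescence divided by OD600 gain over 9 h not by final OD600 alone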
eIF4H FP inh – human eIF4H binding inhibitors, primary screen, translation initiation inhibitor project, biochemical, uHTS, fluorescence polarization. Eukaryotic translation initiation factor 4H (Homo sapiens), Q15056. eIF4H fluorescence polarization binding assay. 290,000 compounds, 0.94% hits. inhibition, % at 35 µM;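 also: calls also rest on retests at 20 µM and on dose response follow-up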
PABP polyA inh – PABP poly(A) RNA binding inhibitors, primary screen, biochemical, fluorescence polarization, uHTS; Polyadenylate-binding protein 1 (Homo sapiens), P11940; calls only at 35 µM; 290,000 compounds, 1% hits;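 also: calls also rest on retests at 20 µM and on dose response follow-up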
PHOSPHO1 block – PubChem AID 1565; recombinant PHOSPHO1, absorbance phosphatase assay; inhibition, % at 13.3 µM; 290,000 compounds, 1.1% hits; in the data active = inhibition above about 60%
Target sequence (Q8TCT1 whole entry, looked up): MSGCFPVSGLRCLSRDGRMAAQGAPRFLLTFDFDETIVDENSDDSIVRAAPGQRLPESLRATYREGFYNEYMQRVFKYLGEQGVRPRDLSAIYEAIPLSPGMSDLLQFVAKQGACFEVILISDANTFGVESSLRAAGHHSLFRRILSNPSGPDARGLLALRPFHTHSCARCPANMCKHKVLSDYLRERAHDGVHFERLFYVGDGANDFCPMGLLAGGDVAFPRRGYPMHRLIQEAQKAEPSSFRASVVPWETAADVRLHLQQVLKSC
PABP1 MLLE inh – inhibitors of PABP1 MLLE–PAM2 peptide binding, primary screen, biochemical, fluorescence polarization, FITC-PAM2, GST-MLLE; Polyadenylate-binding protein 1 (Homo sapiens), P11940; inhibition, % at 20 µM; 360,000 compounds, 0.36% hits; in the data active = inhibition above about 35%, passing the limit was not always enough;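 also: plate controls were DMSO wells with GST-MLLE for no effect and wells lacking GST-MLLE protein for full effect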
ABCB6 inh MLPCN – ABCB6 transporter inhibitors, primary screen, K562-ABCB6 cells, flow cytometry, MLPCN library | K562-ABCB6 porphyrin accumulation, 1 h; stronger effect = lower value | fluorescence ratio to DMSO, % at 10 µM | 360,000 compounds, 0.19% hits | AID 602162, 2011;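 active = fluorescence ratio to DMSO below 75%, the collection mean minus 3 SD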;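 also: signal is porphyrin accumulated inside mitochondria; 100% equals median channel fluorescence of DMSO control wells; lower ratio means ABCB6 inhibition with less porphyrin fluorescence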
* hit, by the source's call; i = inactive; · = no result given; + = active, no number. Unless noted, no rule for the calls is given here.

SMILES	AI-2 QS mod	eIF4H FP inh	PABP polyA inh	PHOSPHO1 block	PABP1 MLLE inh	ABCB6 inh MLPCN
CC(C)(C)c1ccc(SC2=C[C@@]3(O)CC[C@@H](O)[C@@](Sc4ccc(C(C)(C)C)cc4)(C2=O)[C@H]3O)cc1	·	·	·	·	·	276
Cc1ccc(OCc2nnc(SCC(=O)CC(=O)Nc3ccccc3)o2)cc1	13	-2	i	73*	-122	110
COc1cccc(CNC(=O)[C@@H]2CCCN2C(=O)[C@H]2CCCCN2)c1	·	·	·	·	·	98
CCOC(=O)C1(C)CCCN1C(=O)c1snnc1C (centres undefined)	·	·	·	·	8	95
Cc1ccc(F)c(S(=O)(=O)NC(=O)C2(C)CCN2C(=O)c2sccc2C)c1 (centres undefined)	·	·	·	·	-4	92
Cc1cc(C)nc(Nc2nc(=O)c3ccccc3s2)n1	4	7	i	4	38*	106
CCn1c(-c2ccccc2)c[nH]c1=S	5	-6	i	98*	-55	97
C[C@H](NC(=O)N1CCn2c1nc1ccccc12)C(=O)NCCc1ccccc1	15	-6	i	54	1	103
CCN1CCN(C(c2cccc(OC)c2)c2sc3nc(C)nn3c2O)CC1 (centres undefined)	-6	0	i	4	8	99
CCc1ccc(C(O)c2ncc(-c3ccc(Cl)cc3)[nH]2)cc1 (centres undefined)	·	·	·	·	9	97
CN(C)[C@H]1CCN([C@@H]2CS(=O)(=O)N[C@H]2COCc2ccccc2)C1	·	·	·	·	7	92
Cc1cc(O)ccc1-c1ccc2nncn2c1	·	·	·	·	5	107
CCN(CC)C(=O)c1ccc2sc([C@@H]3O[C@H](CO)[C@H](O)[C@H](O)[C@H]3O)nc2c1	·	·	·	·	7	98
COCCNC(=O)C(=O)N/N=C/c1cccs1	7	-2	i	65*	-3	99
COc1ccccc1CN1CC(C(=O)N(C)CCc2ccccn2)CCC1=O (centres undefined)	·	·	·	·	0	102
COc1cc([C@@H]2[C@H]3CNCC=C3C(C#N)=C(N)C2(C#N)C#N)ccc1OC(C)C	7	73*	+	-3	-53	109
Cn1c(=O)n(C)c2cc([N+](=O)[O-])c(N3CCN(C(=O)c4cccc(Cl)c4)CC3)cc21	26	+	+	-16	12	101
COc1ccc(CNCCCn2cnc3c(SC)ncnc32)cc1	·	·	·	·	0	100
Cc1nc(NC(C)C(=O)O)c2nc(C)oc2n1 (centres undefined)	14	-2	i	62*	-7	85
Cn1cc(-c2csc(C(O)c3ccc(F)cc3)n2)cn1 (centres undefined)	·	·	·	·	-7	98
Oc1c(Br)cc(Br)cc1/C=N/c1nccs1	·	·	·	·	8	96
NCCSC1CC(=O)N(c2ccc(F)cc2)C1=O (centres undefined)	25	-9	i	36	16	101
CC(C)CCNC(=O)C(C)N(C(=O)c1snc(C(N)=O)c1N)c1cnc2ccccc2c1 (centres undefined)	21	5	+	-14	-4	96
Cc1ccc([C@@H]2CC(=O)[C@@H]3CN(S(=O)(=O)c4ccc(C)cc4)[C@H](c4ccccc4)C[C@@H]3N2S(=O)(=O)c2ccc(C)cc2)cc1	·	·	·	·	-6	98
N#CC1=C(N)C2=CCCC[C@H]2[C@H](c2ccccc2)C1(C#N)C#N	14	89*	+	2	6	173
SMILES	AI-2 QS mod	eIF4H FP inh	PABP polyA inh	PHOSPHO1 block	PABP1 MLLE inh	ABCB6 inh MLPCN
COC(=O)C(C)N1C(=O)S/C(=C\c2ccc(-c3ccc(C(=O)O)cc3C)o2)C1=O (centres undefined)	45	52*	+	52	-97	99
CC(O)CNc1cnccn1 (centres undefined)	17	63*	+	8	10	100
CCOC(=O)N/N=C/C=C/c1ccccc1[N+](=O)[O-]	10	11	i	40	-13	104
CCn1c(SCc2ccc(Cl)c(Cl)c2)nnc1C(C)NC(=O)c1ccc(OC)cc1 (centres undefined)	10	+	+	-17	-1	99
O=c1[nH]c2cc3c(cc2cc1C(c1nnnn1Cc1ccccc1)N1CCCCCC1)OCCO3 (centres undefined)	10	130	+	-21	-14	99
CCN1CCc2c(OCC(=O)Nc3ccc(C)cc3)cccc2C1=O	3	-10	i	62*	1	103
CCCCCNc1ncnc2c(C)[nH]nc12	·	·	·	·	-15	97
CN(C)S(=O)(=O)c1ccc(NC(=S)NC(=O)C2CCC2)cc1	-76*	-10	i	-20	6	99
O=C(CN1C(=O)c2cccc3cccc1c23)Nc1ccc(S(=O)(=O)Nc2nccs2)cc1	-96*	18	i	-20	·	98
CCCCn1c(SCC(=O)c2cc(OC)ccc2OC)nc2cc(S(N)(=O)=O)ccc21	13	-3	i	65*	-62	92
COc1ccc(C(=O)CC(=O)c2ccc(OC)cc2)cc1	2	-1	i	·	-5	93
COc1ccc(-c2cc(C(=O)NCc3ccc(C(F)(F)F)cc3)[nH]n2)c(C)c1	·	·	·	·	12	92
CC(C)C1Nc2ccc(C(=O)O)cc2C2C=CCC21 (centres undefined)	28	96*	i	10	29	100
C=C(C)C(=O)Nc1cccc(C2=NOC3(C2)C[C@H](C(N)=O)N(C(=O)CC#N)C3)c1 (some centres undefined)	19	89*	i	31	·	·
COc1ccc(CNC(=O)C[C@@H]2C[C@H]3c4cc(NC(=O)NC5CCCC5)ccc4O[C@H]3[C@H](CO)O2)cc1	·	·	·	·	-20	98
COc1ccc(-n2c(COc3ccccc3)nnc2SCC(N)=O)cc1	13	2	i	72*	-90	97
CC(=O)NNC(=O)CN1C(=O)/C(=C/c2ccccc2)SC1=S	8	3	i	16	50*	104
COCCn1nnnc1C(c1cc2cc(OC)ccc2[nH]c1=O)N1CCC(Cc2ccccc2)CC1 (centres undefined)	19	-8	i	4	-2	99
